Screening data: PubChem, several laboratories
IDE cell activ: human IDE activators in live cells, primary screen, fluorescence polarization, HEK cells, FAbeta-B substrate; Insulin-degrading enzyme (Homo sapiens), P14735; hit rate 0.073% among 340,000; FAbeta-B cleavage; 0% vehicle, 100% cell-free pure enzyme wells; activation, % at 5.96 µM;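 active = activation above the mean of all tested compounds plus 3 SD, set per screening campaign, cut at about 17% in these data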
MEX-5 binding: MEX-5 zinc finger RNA-binding disruptors – biochemical, C. elegans, fluorescence polarization, MLPCN library, primary screen; activity score (negative = inhibition of binding), % at 10 µM; MEX-5/FITC-TCR2 RNA binding; stronger effect = lower value; hit rate 0.38% among 300,000;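 active = inhibition past about -25% in most replicates, and total fluorescence under double the plate's negative control median, limit read from the data; inconclusive = replicates evenly split on the limit, or fluorescence at least double controls; inactive = too little inhibition in most replicates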
GLD-1 TGE inh: GLD-1/TGE RNA complex disruptors, primary screen, biochemical, fluorescence polarization; Female germline-specific tumor suppressor gld-1 (Caenorhabditis elegans), Q17339; purified GLD-1 + fluorescein TGE RNA; inhibition, % at 5.96 µM; hit rate 0.44% among 320,000; AID 2280, 2010;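 active = percent inhibition above a per-plate cutoff, the plate mean of test compounds plus 3 SD, cut at about 30% in these data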
Target sequence (Q17339 whole entry, looked up): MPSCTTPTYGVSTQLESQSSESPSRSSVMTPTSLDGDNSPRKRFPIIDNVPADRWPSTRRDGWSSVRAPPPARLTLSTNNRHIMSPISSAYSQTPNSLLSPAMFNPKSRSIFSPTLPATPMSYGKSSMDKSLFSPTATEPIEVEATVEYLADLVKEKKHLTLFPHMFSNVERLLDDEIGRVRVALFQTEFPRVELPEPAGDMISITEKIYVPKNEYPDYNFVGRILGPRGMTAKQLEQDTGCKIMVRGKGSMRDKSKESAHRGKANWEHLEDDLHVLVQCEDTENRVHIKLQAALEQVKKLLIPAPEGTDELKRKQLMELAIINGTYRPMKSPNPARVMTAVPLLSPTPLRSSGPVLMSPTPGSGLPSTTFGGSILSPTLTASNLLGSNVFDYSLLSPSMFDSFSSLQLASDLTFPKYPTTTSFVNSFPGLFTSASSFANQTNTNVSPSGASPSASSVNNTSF
IDE cell inh: human IDE inhibitors in live cells, primary screen, fluorescence polarization, HEK cells, FAbetaB substrate; Insulin-degrading enzyme (Homo sapiens), P14735; FAbetaB cleavage; inhibition, % at 5.59 µM; hit rate 0.41% among 320,000; AID 434962, 2010;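 active = percent inhibition above the average of all tested compounds plus 3 SD, set per screening campaign, cut at about 16% in these data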;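 also: IDE supplied by intact live HEK cells; FP after avidin binding of uncleaved biotin substrate so inhibition keeps polarization high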
MCL1-BIM inh: inhibitors of MCL1 binding to BIM-BH3, primary screen, biochemical, fluorescence polarization. hit rate 0.68% among 320,000. GST-MCL1 / FITC-Bim-BH3 fluorescence polarization. AID 2057, 2009. inhibition, % at 10.9 µM;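 active = inhibition above the mean inhibition of all tested compounds plus 3 SD, set per campaign, cut at about 40% in these data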;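 also: higher means more loss of mP so more displacement of Bim peptide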
Bcl-xL primary: inhibitors of human Bcl-xL, primary screen, biochemical, fluorescence polarization, HTS; Bcl-2-like protein 1 (Homo sapiens), Q07817; GST-Bcl-xL / FITC-Bim BH3 peptide fluorescence polarization; hit rate 0.7% among 320,000; AID 2129, 2009; inhibition, % at 10.9 µM;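 active = inhibition above the mean of all tested compounds plus 3 SD, cutoff set per campaign, cut at about 30% in these data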;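 also: inhibitors lower millipolarization by displacing the labeled peptide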
Target sequence (Q07817 whole entry, looked up): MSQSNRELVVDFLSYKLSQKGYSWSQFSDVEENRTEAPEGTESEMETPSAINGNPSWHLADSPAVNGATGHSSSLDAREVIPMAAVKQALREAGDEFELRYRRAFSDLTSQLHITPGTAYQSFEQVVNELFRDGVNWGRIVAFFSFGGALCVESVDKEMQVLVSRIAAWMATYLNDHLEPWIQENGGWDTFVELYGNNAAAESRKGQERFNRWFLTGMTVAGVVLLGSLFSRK
Large screens that a line does not name were inactive. Most compounds without a hit are left out; they make up all but 1.5% or so of the library.

COc1ccccc1C1/C(=C(\O)c2ccc3c(c2)OCCO3)C(=O)C(=O)N1Cc1cccnc1 (stereo not given)	none
CC(C)S(=O)(=O)N1CCN(c2ccnc3cc(Cl)ccc23)CC1	IDE cell inh 23.3 (no result: IDE cell activ)
CCOC(=O)c1c2ccc(OCC(=O)N/N=C/c3ccc(C)cc3)cc2n2ccccc12	MEX-5 binding -29.4
COC(=O)CNC(=O)Cn1c(=O)n(Cc2ccc(F)cc2)c(=O)c2sccc21	none
Cc1[nH][nH]c(=O)c1C(c1ccc(-c2cccc(C(=O)O)c2)o1)c1c(C)[nH][nH]c1=O	MEX-5 binding -51.9
O=C(Cn1c(NCCCCl)nc2ccccc21)c1ccccc1	none (no result: MEX-5 binding)
O=C(c1cc2sccc2n1Cc1ccc(F)cc1)N1CCN(c2nc3ccccc3s2)CC1	Bcl-xL primary 78.5
CCOc1ccccc1OCCCNCc1ccco1	none
O=C(CC1C(=O)NCCN1Cc1ccccn1)NCCc1ccccc1F (stereo not given)	Bcl-xL primary 30
Cc1ccc2oc(=O)c(/C=C(\O)c3ccccc3)nc2c1	none
O=C(CCC1CCN(C(=O)c2cc(C(F)(F)F)ccc2Cl)CC1)NC1CC1	none
CC1(CCl)N([O-])C2=C(CCCC2)[N+]1=O (stereo not given)	MEX-5 binding -36.5
Cc1oc(C)c2c(=O)ccc3c(c12)OC(N)=C(C#N)C3c1ccccc1 (stereo not given)	Bcl-xL primary 32.3
COc1ccc(OC)c(Cc2nnc(CCC(=O)NCc3nc4ccccc4s3)o2)c1	none
O=C(NCCCn1ccnc1)/C(=C\c1ccc(Br)cc1)NC(=O)c1ccccc1F	none
O=C1CCC(C(=O)N2CCc3ccccc3C2)CN1CCCN1CCOCC1 (stereo not given)	none
CC(C)NC(=O)NC(=O)COC(=O)c1ncc(Cl)c(Cl)c1Cl	none
CN1/C(=C\P(=O)(N(C)C)N(C)C)C(C)(C)c2ccccc21	GLD-1 TGE inh 58.8, MCL1-BIM inh 46.8, Bcl-xL primary 45.5
Cc1c(Cl)cnc(NC(=O)COC(=O)c2ccncc2)c1Cl	Bcl-xL primary 34.0 (no result: MEX-5 binding)
C=CCN(CC=C)C(=O)CCc1nnc(CCc2c[nH]c3ccccc23)o1	none
NC(=S)N=Nc1ccc(NN=C(N)N)cc1	MEX-5 binding -53.3
CC(C)CN1CCNC(=O)C1CC(=O)NCc1cnn(-c2cccc(F)c2)c1 (stereo not given)	none
C#CCOCCOCCOCCNc1nc(N2CCN(C(=O)CCCCCCCCCCNC(=O)[C@H](CCCCN)n3cc(C)nn3)CC2)nc(N2CCN(C(=O)CCCCCCCCCCNC(=O)[C@@H]([C@H](C)O)n3cc(C)nn3)CC2)n1	IDE cell activ 21.5 (no result: MEX-5 binding)
O=C1CC(c2ccc(O)cc2)Oc2cc(O)cc(O)c21 (stereo not given)	none
CCN(CC(=O)Nc1ccccc1C(F)(F)F)C(=O)CN1C(=O)NC(C)(c2ccc3ccccc3c2)C1=O (stereo not given)	none (no result: MEX-5 binding, GLD-1 TGE inh, IDE cell inh, MCL1-BIM inh, Bcl-xL primary)
COc1cc(C(=O)N(c2ccc(C)c(C)c2)C2C=CS(=O)(=O)C2)cc(OC)c1OC (stereo not given)	none
CCOc1ccc(/C=C/C(O)=C2/C(=O)N(C)C3(C)CC2c2ccccc2O3)cc1OC (stereo not given)	none
NC(=O)c1ccccc1Nc1nc2nc3ccccc3c(=O)n2cc1Br	Bcl-xL primary 31 (no result: IDE cell activ)
CCN(CC)CCC(=O)Nc1cccc2c1C(=O)c1ccccc1C2=O	Bcl-xL primary 36.3 (no result: IDE cell activ)
Cc1cc(N2CCN(C)CC2)nc2ccc(NC(=S)N3CCN(c4cccc(Cl)c4)CC3)cc12	none
Cc1ccc(/C=C/C(=O)Nc2cc(=O)n(C)c(=O)n2C)o1	Bcl-xL primary 33.1
COc1ccc(C(=O)N=c2c(C#N)cc3c(=O)n4cccc(C)c4nc3n2Cc2ccco2)cc1	MEX-5 binding -40.5 (no result: IDE cell activ, GLD-1 TGE inh, IDE cell inh, MCL1-BIM inh, Bcl-xL primary)
Oc1ccc(N=Nc2nc(-c3ccccc3)c(-c3ccccc3)[nH]2)cc1	GLD-1 TGE inh 84
CCCCn1c(SCC(=O)c2ccc(O)c(O)c2)nc2ccsc2c1=O	none
COc1ccc(/C=C2\CCCC(C(=O)C(F)(F)F)=C2O)cc1OC	MEX-5 binding -34.2 (no result: IDE cell activ)
O=C(N/N=C/c1oc(O)c2ccccc12)c1ccccc1O	MEX-5 binding -33.9
CCOC(=O)c1c2ccc(OCC(=O)NN)cc2n2ccccc12	none
O=C(c1ccco1)N1CCN(c2ncnc3c2[nH]c2ccc(Br)cc23)CC1	none (no result: GLD-1 TGE inh, IDE cell inh, MCL1-BIM inh, Bcl-xL primary)
COc1ccc2nc3ccccc3nc2c1	Bcl-xL primary 35.3
c1csc(-c2ccn[nH]2)c1	none
Cn1c2ccc(F)cc2c2nc3ccccc3nc21	none
O=C(NCc1ccco1)Nc1ccc(Br)cc1	none
CC(=O)Nc1ccc(N2Cc3ccccc3C2)cc1	none
COc1ccc2cc([C@H](C)C(=O)N(C)Cc3ccccc3N3CCCC3)ccc2c1	none
O=C(Cn1nc(Br)nc1Br)c1ccccc1	none
Cc1ccc(C2CC(=O)N3CN(c4ccc(Br)cc4)CSC3=C2C#N)o1 (stereo not given)	none
OC(CN1CCC(Cc2ccccc2)CC1)c1ccccc1 (stereo not given)	none
Cc1cccc(N2CCN(S(=O)(=O)c3c(C)[nH]c(C)c3C(=O)N3CCCC3)CC2)c1C	GLD-1 TGE inh 31
O=C(Cn1cnc2sc3c(c2c1=O)CCCC3)NCC(=O)Nc1c(F)cc(F)cc1Br	none
COc1cccc(-c2cccc(NC(=O)C3CCN(Cc4cnn(C)c4)CC3)c2)c1	none
CCC(=O)Nc1cc(C)c(NC(=O)CCc2ccccc2)cn1	MEX-5 binding -25.9, GLD-1 TGE inh 36.8, MCL1-BIM inh 43.7, Bcl-xL primary 48.9
Oc1[nH]c(=S)sc1C=C1N=c2ccccc2=N1	none (no result: IDE cell activ)
O=C(CCNS(=O)(=O)c1cccc(C(F)(F)F)c1)NC1CC1	none (no result: MEX-5 binding)
CC1(c2ccc3c(c2)OCCO3)NC(=O)N(CC(=O)Nc2ccccc2F)C1=O (stereo not given)	none (no result: MEX-5 binding, GLD-1 TGE inh, IDE cell inh, MCL1-BIM inh, Bcl-xL primary)
CCc1c(C(=O)NNC(=S)Nc2ccc(S(=O)(=O)Nc3ncccn3)cc2)csc1C	MEX-5 binding -48.1
COc1ccc(/C=C(\C#N)c2nc3ccc(C)cc3[nH]2)cc1Oc1ccc(C(F)(F)F)cc1[N+](=O)[O-]	MEX-5 binding -57.6
Cc1ccc(N/C=C(\C#N)S(=O)(=O)c2ccccc2)cc1	IDE cell activ 18.1
